Screening data deposited in PubChem by several laboratories.
Compounds with a hit are over-represented: about 12% of the library has one in this group of screens.
CHOP inh – inhibitors of CHOP promoter induction, primary screen, cell-based, unfolded protein response, luciferase reporter | CHO-K1 CHOP-promoter luciferase, tunicamycin-induced, 15-18 h | inhibition, % at 10 µM | 3.8% of 220,000 active;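 active = compounds that reduced the stress-induced luciferase reporter signal by more than about 70% of percent inhibition, limit read from the data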;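 note: 0% = tunicamycin plus vehicle and 100% = wells without tunicamycin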
Arbovirus inh – antivirals against arbovirus infection, primary screen, cell-based, full library, 10K replicate subset | arbovirus infection cell-based antiviral screen | inhibition, % at 10 µM | 0.37% of 200,000 active; in the data active = inhibition above about 30%
L major viab – Leishmania major promastigote growth inhibition, primary screen; Leishmania major promastigotes, resazurin fluorescence viability; AID 1063, 2008; 9% of 200,000 active; inhibition, % at 10 µM; in the data active = inhibition above about 50%;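 note: promastigotes grown with compound for 44 hours at 28 °C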
WT yeast gro inh – growth inhibition of WT strain, primary screen, mitochondrial fusion inhibitor project, WT and mutant strains, chemical genetic. mitochondrial fusion phenotypic screen. inhibition, % at 10 µM. 2.1% of 190,000 active. AID 1362, 2008; in the data active = inhibition above about 58%; tested in S. cerevisiae
* marks the source's active call; other numbers are inactive results; / = no result shown.

SMILES	CHOP inh	Arbovirus inh	L major viab	WT yeast gro inh
O=C(Nc1ccc(N2CCOCC2)cc1)Nc1ccc(Cl)c(Cl)c1	79.3*	-8.3	27.5	22.1
C=C(C)CSc1nc2ccccc2[nH]1	-20.0	4.8	2.8	-10.0
COc1cc(C(=O)Nc2nc(-c3cc(C)ccc3C)c(C)s2)ccc1OCC(=O)Nc1ccc(F)cc1	37.7	1.0	-3.2	7.0
O=C(Nc1ccc(Cl)cc1)C1=Cc2ccccc2OC1	41.9	-0.5	5.2	15.2
CCOc1cc(CNCCSc2nnnn2C)cc(Br)c1OCc1ccc(F)cc1	29.5	-8.6	50.3*	31.8
Cc1ccc(C(=O)c2ccc([N+](=O)[O-])cc2)cc1	53.7	-1.7	-6.8	9.7
O=C(CCN1CCC(c2cccs2)=N1)c1cccs1	3.5	/	/	/
CC(=O)N1CCC(C(=O)c2ccc(Cl)cc2)CC1	89.4*	-2.9	-6.9	-15.8
CCCCCCOc1ccc(N2C(=O)CC(S/C(N)=N/N=C(\C)c3cccs3)C2=O)cc1 (stereo not drawn)	87.8*	1.9	-2.4	38.1
O=C(NC(=S)N(CCCCO)C1CCCCC1)c1sc2ccccc2c1Cl	-24.9	-29.5	92.3*	42.0
COc1ccc(NC(=O)c2ccc(Oc3ncccn3)cc2)cc1	9.7	2.5	0.1	2.8
CC(=O)Nc1cccc(OCCCNC(=O)c2ccc(C(C)(C)C)cc2)c1	-15.1	/	/	/
CC(CN1CCCCC1)OC(=O)Cc1ccc(Cl)cc1 (stereo not drawn)	4.5	-5.9	-7.2	0.8
N#Cc1c(SCC(=O)Nc2ccccc2)nsc1SCC(=O)Nc1ccccc1	37.7	-11.4	-5.6	-1.8
COC(=O)c1ccc2c(=O)n(-c3ccccc3F)c(=S)[nH]c2c1	-19.0	18.2	-6.5	-2.5
Nc1cc(C(=O)N/N=C/c2cccc([N+](=O)[O-])c2)n[nH]c1=O	-0.2	/	/	/
CCCc1cc2c(OC(=O)CC)c(-c3ccc(C(=O)OCC)o3)c(=O)oc2cc1OC	36.0	58.5*	-4.9	9.2
Cc1ccc(S(=O)(=O)NNC2CC(=O)N(c3ccc(Br)cc3)C2=O)cc1 (stereo not drawn)	73.2*	-5.1	-2.6	11.6
O=C1c2ccccc2C(Nc2ccc(Cl)cn2)N1Cc1ccccc1 (stereo not drawn)	80.3*	2.4	24.7	71.0*
CC(C)(C)c1ccc(OCCCC(=O)Nc2ccc(S(N)(=O)=O)cc2)cc1	55.3	1.3	73.2*	4.3
CC(C)(CNS(=O)(=O)c1ccc(Cl)cc1)N1CCCCC1	28.2	-10.8	81.3*	-2.8
CCOCCCn1c(=NC(=O)c2ccco2)c(C(=O)OCC)cc2c(=O)n3cccc(C)c3nc21	-11.6	/	/	/
O=C(c1ccc2c(c1)OCO2)N1CCC2(CC1)Oc1ccc(Cl)cc1C(=O)C21CC(c2ccccc2)=NO1 (stereo not drawn)	-6.5	/	/	/
CC(=O)C1=C(O)C(=O)N(CCCn2ccnc2)C1c1ccc(C)cc1 (stereo not drawn)	-16.8	2.2	-8.0	-11.0
CCc1cccc(CC)c1NC(=S)NCCc1c(C)[nH]c2ccc(C)cc12	27.7	-34.7	53.4*	78.2*
SMILES	CHOP inh	Arbovirus inh	L major viab	WT yeast gro inh
CCOC(=O)c1c(CSC(=N)N)n(-c2ccccc2)c2cc(Br)c(OC(C)=O)cc12	-13.0	/	/	/
COc1ccccc1CNC(=O)c1ccccc1OCc1ccc(F)cc1	50.2	-18.5	32.1	67.3*
Cc1ccc(NC(=O)/C(=C/c2cccc(Br)c2)NC(=O)c2ccco2)cc1	1.1	3.1	90.5*	19.6
CCOc1cccc(-c2nnc3n2N=C(c2cc(OC)ccc2OC)CS3)c1	61.0	3.1	66.0*	27.1
CCN1CCCc2cc(CN(CCN3CCOCC3)C(=S)Nc3ccccc3OC)ccc21	2.1	4.8	20.3	14.5
CCCCCNc1nc2ccccc2nc1NS(=O)(=O)c1cccs1	4.5	32.1*	-4.5	19.6
O=C(Nc1ccc(-c2noc(CCc3ccccc3)n2)cc1)c1cccnc1	11.2	12.6	50.1*	6.2
Cc1ccc(-c2nnn3c2nc(NCCc2ccc(S(N)(=O)=O)cc2)c2ccccc23)cc1	-55.4	-8.5	72.6*	-0.4
N/C(CC(=O)NC1CCCCC1)=N\OCC(=O)Nc1ccc(Cl)c(Cl)c1	10.4	/	/	/
CCc1ccc(OCC(=O)N2c3ccccc3CCc3ccccc32)cc1	51.2	-12.4	20.8	80.6*
CCc1ccc(C2CC(c3ccco3)=NN2S(C)(=O)=O)cc1 (stereo not drawn)	72.7*	1.1	2.1	-2.3
COc1ccc(-c2cn(-c3ccc(Cl)cc3)c3[n+]2CCCCC3)cc1	2.2	/	/	/
CCOC(=O)CC(=O)CSc1nc(-c2cccnc2)cc(C)c1C#N	7.5	0.3	-3.0	59.8*
O=C(Nc1cc2c(oc1=O)CCCC2=O)c1ccccc1	76.1*	2.0	-3.3	7.3
